Screening results from PubChem.
Rows were chosen to be rich in hits. Some 2.3% of all compounds tested hit in one or more screens of this group.
BCR signal inh: blocks chronic active B-cell receptor signaling; Potency, µM (highest dose often 46.1 µM), for the others: at the top dose activity change, negative = inhibition, actives largely listed as inhibitors; actives 0.05% (n = 340,000); ABC-DLBCL IkBa-CBG/CBR reporter, luminescence ratio, 4 h; active = well fitted inhibition curve with a large enough effect in the signal ratio, with a control signal flat, not every such curve was filed as active; inconclusive = small, poorly fitted or top-dose-only effect, or effect the other way, or a change in a side signal; the % refers to the signal ratio;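 note: plate controls were basal doxycycline-induced cells for no effect and cells given 10 µM MG132 for full effect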
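TMD8 ABC-DLBCL cells carrying doxycycline-inducible green luciferase fused to IkappaBalpha plus unfused red luciferase were exposed to compounds (up to 46 uM) for 4 hrs at 37C. Activity came from the overlap-corrected green/red luminescence ratio.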
aSyn yeast inh: inhibitors of alpha-synuclein toxicity in yeast | Yeast expressing alpha-synuclein, growth rescue, BacTiter-Glo, 24 h | Potency, µM (titrated, usually from 46.1 µM), for inactives: top-dose growth rescue (activation), most hits filed as activators | actives 0.14% (n = 370,000) | AID 652106; note: % of control where 0% means no effect; nearly all actives have a fitted effect of over 65% in size
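Readout is rescue of growth in alpha-synuclein-expressing yeast, so inhibitors of toxicity appear as activators. Growth after 24 hr at 30 deg C in galactose medium is quantified by luminescence.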
FUS suppressor: FUS proteinopathy suppression in yeast. Potency, µM (top dose mostly 76.6 µM), most hits filed as activators. AID 1347120. actives 0.24% (n = 390,000). S. cerevisiae FUS-expressing, growth rescue, OD600, 24 h;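 note: plate controls were DMSO vehicle for no effect and reference control for full effect; nearly all actives have a fitted effect of over 55% in size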
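Restored growth of FUS-toxic S. cerevisiae, read as 600 nm absorbance after 24 h at 30C in galactose medium (starting OD 0.005). Controls CP55940 and DMSO.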
TDP43 rescue: TDP-43 toxicity inhibition in yeast; Potency, µM (doses to about 46.1 µM), for the others: at the top dose growth rescue (activation), usual class: activators; TDP-43 expressing yeast growth rescue, BacTiter-Glo, 24 h; actives 1.8% (n = 410,000); note: % of control where 0% means no effect; nearly all actives have a fitted effect of over 50% in size
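Yeast cells expressing TDP-43 under galactose induction are exposed to compounds for 24 hr at 30 deg C. BacTiter-Glo luminescence measures growth, so protective compounds score as activators.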
uPA generation: inhibitors of cell surface uPA generation; Potency, µM (top dose mostly 38.3 µM), for the others: at the top dose activity change, negative = inhibition, actives largely listed as inhibitors; cell surface uPA generation assay, qHTS; actives 0.31% (n = 330,000); AID 540303; active = well fitted inhibition curve with a large enough effect; inconclusive = small, poorly fitted or top-dose-only effect; inactive = no such curve, though single readings can be large or run the other way; tested in mouse RAW 264.7 cells; note: % is set by controls: 0 for no effect and ±100 for the full control effect; nearly all actives have a fitted effect of over 55% in size
Abeta yeast res: compounds reversing amyloid beta toxicity in yeast; yeast expressing A-beta42, growth rescue, OD600, 48 h; response scale: 0% DMSO, 100% iron-clioquinol control; Potency, µM (top dose mostly 46.1 µM), usual class: activators; actives 0.063% (n = 410,000); note: nearly all actives have a fitted effect of over 55% in size
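Yeast growth medium received pinned compounds, then yeast cells expressing toxic A-beta were added; plates incubated at 30 C for 48 hr. Growth read as absorbance at 600 nm, normalized to DMSO and equimolar FeCl3 plus clioquinol controls.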
The depositor's hits bear a star; i = inactive; ? = inconclusive; / = not tested or not shown; [ ] = dose if it differs, or a comment. Unless noted, calls come from the whole dose curve; as a rule, active = well fitted curve in the direction sought with a large enough effect; inconclusive = small, poorly fitted or top-dose-only effect, or another doubt; inactive = no such curve, though single readings can be large; an effect the other way counts as inactive or inconclusive. Potency is the fitted concentration of half-maximal effect.

SMILES	BCR signal inh	aSyn yeast inh	FUS suppressor	TDP43 rescue	uPA generation	Abeta yeast res
CC1(C)N=C(SCc2ccc(F)cc2)c2ccccc2N1	/	/	i	11.2µM*	/	i
COc1ccc(Cn2c(CNC(=O)Cc3ccc(OC)c(OC)c3)nc3cccnc32)cc1	/	/	i	4.3%	/	i
O=C(C(=Cc1ccc(F)cc1)C(=O)c1ccccc1)c1ccccc1	/	?	i	3.55µM*	/	i
CCCCC(=O)OC1=C(C(=O)c2ccccc2)N(CC)S(=O)(=O)c2ccccc21	/	/	i	15.8µM*	/	i
CCOC(=O)c1ccc(N2C(=O)C3C(C2=O)C(C(=O)c2ccc(Cl)cc2)N2CCCC32)cc1 (stereo unspecified)	?	3.2%	12.6µM*	-1.1%	-9.0%	i
Cc1nn(Cc2ccccc2Cl)c(C)c1NC(=O)c1noc(C(C)C)c1[N+](=O)[O-]	0.5%	-1.4%	i	17.6%	7.3%	i
Cc1cccc(Cn2cccc2CNS(=O)(=O)c2ccccc2F)c1	/	/	i	20µM*	/	i
Cc1cc(C)c(S(=O)(=O)NCC(=O)NCc2ccccn2)c(C)c1	-1.9%	3.6%	i	6.1%	/	i
O=C(CSCC(=O)N1CCCCC1)Nc1nc(-c2cccs2)cs1	0.1%	-1.0%	i	31.6µM*	-9.0%	i
CCC(C)[C@H](NC(=O)NC1CCCc2ccccc21)C(=O)O (stereo partly specified)	3.8%	-1.8%	i	-21.0%	/	i
CC1=CC2=NC(=O)/C(=C\c3cccn3CCOc3ccc(C)c(C)c3)C(=N)N2O1	-6.6%	1.7%	i	-6.6%	-6.8%	i
O=C(NNC(=O)c1cccc(S(=O)(=O)N2CCN(c3ccccc3)CC2)c1)c1ccc(Cl)cc1	-9.7%	1.7%	/	-20.5%	4.4%	i
Nc1ccc(N=Nc2ccccc2)cc1[N+](=O)[O-]	/	-3.9%	i	4.7%	3.3%	i
CC(C)(C)C(c1nc2ccccc2[nH]1)n1c(-c2cc(Cl)cc(Cl)c2)nc2ccccc21 (stereo unspecified)	/	-8.0%	i	35.5µM*	/	?
COc1ccc([C@H]2CC(=O)C=C(c3ccc4cc[nH]c4c3)C2)cc1	12.7%	-0.1%	i	25.1µM*	-5.0%	i
COc1cc(CCC(=O)OCC(=O)Nc2ccccc2C#N)cc(OC)c1OC	-7.1%	-9.6%	i	-12.3%	6.3%	i
Cc1cc(C)n2nc(-c3cnn(C)c3C(F)(F)F)c(Cl)c2n1	?	-8.7%	i	?	-5.0%	i
COc1cc(C(=O)OCc2cc(=O)oc3c(C)c(C)ccc23)ccc1OC(F)F	0.9%	10.1%	i	-14.9%	/	i
CCCn1c2ccccc2c2cc(C(=O)O)ccc21	?	4.2%	i	6.31µM*	12.4%	i
CCOc1ccccc1-c1ccc(C(=O)NCc2ccccc2)o1	-4.7%	3.4%	i	15.8µM*	-22.7%	i
COc1ccc(S(=O)(=O)N2CCOCC2)cc1	/	0.0%	/	/	/	/
Cc1ccc(NCc2cccn2-c2nnc(N3CCC(C(=O)NCCC(C)C)CC3)s2)cc1	/	/	?	7.7%	/	i
CCC1CCC(C(=O)NC(C(=O)NCCc2ccc(S(N)(=O)=O)cc2)C(C)C)CC1 (stereo unspecified)	6.4%	-1.0%	i	-10.9%	-0.4%	i
COc1cc(Br)c(C(=O)c2nccc3cc(OC)c(OC)cc23)cc1OC	-3.5%	0.6%	i	-3.1%	0.3%	i
CCCCOC(=O)c1ccc(OC(=O)c2cccnc2)cc1	2.8%	3.8%	i	12.6µM*	-1.2%	i
Cc1ccc(S(=O)(=O)NCc2ccc3c(c2)OCO3)cc1C	4.0%	-20.1%	i	17.8µM*	5.3%	i
